Test results from PubChem BioAssay (NCATS).
Several values for one entry are separate records, joined by “and”; a condition that tells them apart may be missing. Identical values can stand only once. Results filed as inconclusive are left out. Activity calls are given as the source filed them. Unless noted, the call rests on the fitted dose curve.

What was measured:
[1] = target: Androgen receptor (Homo sapiens) (UniProt P10275); assay: qHTS assay for small molecule agonists of androgen receptor signaling (AID 588515; active means well fitted curve in the direction sought with a large enough effect in the signal ratio, with a control signal flat; the % refers to the signal ratio; further: on the % scale 0 is the no-effect control and ±100 the full control effect); conditions: AR-UAS-bla HEK293, beta-lactamase ratio, agonist 16 h; stronger effect = higher value
Method in brief: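 EC50 and efficacy came from Hill fits of titrations (up to 92 uM) normalized to 30 nM R1881 as 100% and DMSO as 0%. Compound exposure was 16 h at 37 C on AR-UAS-bla HEK293 cells, with a 405/460/530 nm CCF4 fluorescence read.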

[2] = target: Androgen receptor (Homo sapiens) (UniProt P10275); assay: qHTS assay for small molecule antagonists of androgen receptor signaling (AID 588516; active means well fitted curve in the direction sought with a large enough effect in the signal ratio, with a control signal flat, not every such curve was filed as active; the % refers to the signal ratio; further: on the % scale 0 is the no-effect control and ±100 the full control effect); conditions: AR-UAS-bla HEK293, beta-lactamase ratio, antagonist mode, 16 h; series mostly up to 76.8 µM
Method in brief: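 Antagonist mode: inhibition of R1881-stimulated (10 nM final) bla reporter in GeneBLAzer AR HEK 293 cells, 16 h at 37C, compounds titrated. IC50 and efficacy from Hill-equation fits of 405/460–530 nm FRET ratios.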

[3] = target: Bile acid receptor (Homo sapiens) (UniProt Q96RI1); assay: qHTS assay for small molecule antagonists of farnesoid X receptor signaling (AID 588526); conditions: HEK293T FXR-UAS-bla, beta-lactamase ratio, antagonist mode; series mostly up to 76.7 µM; further: on the % scale 0 is the no-effect control and ±100 the full control effect
Method in brief: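 Concentration-response titrations were fitted to the Hill equation for half-maximal inhibition and maximal response, with data normalised to 50 uM chenodeoxycholic acid and DMSO control wells. Cells: FXR-UAS-bla HEK293T, dialyzed FBS.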

[4] = target: Peroxisome proliferator-activated receptor delta (Homo sapiens) (UniProt Q03181); assay: qHTS assay for small molecule antagonists of peroxisome proliferator-activated receptor delta signaling (AID 588535; active means well fitted inhibition curve with a large enough effect in the signal ratio, with a control signal flat, not every such curve was filed as active; the % refers to the signal ratio); conditions: HEK293T PPARd-UAS-bla, beta-lactamase FRET ratio, 18 h; series mostly up to 76.7 µM
Method in brief: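 Reporter: UAS-bla under PPAR-delta response element, HEK293T host. Medium: 2% charcoal/dextran FBS. Dosing: titration, 18 hrs, 37 C. Detection: CCF4, 2 hrs RT, 405 ex/460 and 530 em.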

[5] = target: Peroxisome proliferator-activated receptor gamma (Homo sapiens) (UniProt P37231); assay: qHTS assay for small molecule agonists of peroxisome proliferator-activated receptor gamma signaling (AID 588536; active means well fitted curve in the direction sought with a large enough effect in the signal ratio, with a control signal flat, not every such curve was filed as active; the % refers to the signal ratio;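 further: 0% = DMSO basal wells and 100% = rosiglitazone at 2 µM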); conditions: HEK293 PPARg-UAS-bla, beta-lactamase ratio, 16 h; series mostly up to 76.7 µM
Method in brief: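 GeneBLAzer PPAR-gamma-UAS-bla HEK293 cells in 1% charcoal/dextran-treated FBS medium were treated 16 h at 37 C with compounds. Beta-lactamase activity was read by CCF4 ratio (460/530 nm). Response was normalized to 2 uM rosiglitazone (100%) and DMSO, then Hill-fitted for EC50 and efficacy.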

[6] = target: Peroxisome proliferator-activated receptor gamma (Homo sapiens) (UniProt P37231); assay: qHTS assay for small molecule antagonists of peroxisome proliferator-activated receptor gamma signaling (AID 588537; active means well fitted inhibition curve with a large enough effect in the signal ratio, with a control signal flat, not every such curve was filed as active; the % refers to the signal ratio;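 further: reporter cells co-stimulated with 50 nM rosiglitazone agonist during compound treatment; % of control where 0% means no effect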); conditions: HEK293 PPARg-UAS-bla, beta-lactamase ratio, antagonist mode; series mostly up to 76.8 µM
Method in brief: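 We seeded GeneBLAzer HEK293 reporter cells at 3000 per well, allowed 6-6.5 h attachment at 37 C, then co-treated with test compound titrations and 50 nM rosiglitazone overnight (16 h). Inhibition was quantified from 460/530 nm emission ratios.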

[7] = qHTS assay for small molecule agonists of retinoid X receptor alpha signaling (AID 588544); conditions: HEK293T RXRa-UAS-bla, beta-lactamase reporter, 18 h; 530 nm emission
[8] = qHTS assay for small molecule agonists of the antioxidant response element (ARE) signaling pathway (AID 651741; active means well fitted activation curve with a large enough effect in the signal ratio; the % refers to the signal ratio; further: potency means the concentration at half of the fitted maximal effect; on activation: % of control where 0% means no effect); conditions: HepG2 ARE-bla reporter, beta-lactamase FRET ratio, 16 h; series mostly up to 96 µM
Method in brief: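 Compounds in DMSO are pinned onto HepG2 ARE-bla cells (2,000/well) that were preincubated 5 h; plates stay 16 h at 37 C, then beta-lactamase activity is detected with LiveBLAzer B/G substrate by fluorescence.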

[9] = qHTS assay for small molecule activators of the human pregnane X receptor (PXR) signaling pathway (AID 720659; call rule not given here; further: 0% is about no effect); conditions: DPX-2 HepG2 CYP3A4-luciferase, 24 h; series mostly up to 92.3 µM
[10] = target: Estrogen receptor (Homo sapiens) (UniProt P03372); assay: qHTS assay for small molecule agonists of estrogen receptor alpha signaling (AID 588514); conditions: ER-alpha-UAS-bla HEK293, beta-lactamase ratio, 18 h; series mostly up to 76.8 µM;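 further: 0% = vehicle only and 100% = reference agonist; nearly all actives have a fitted effect of over 70% in size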
Method in brief: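 ER-alpha-UAS-bla GripTite HEK293 cells, 5000/well in 2% charcoal/dextran-stripped FBS medium, treated with compound titrations 18 h at 37 C. CCF4 beta-lactamase read by fluorescence after 2 h RT; normalised to 20 nM 17-beta-estradiol (100%) and DMSO (0%), Hill fit for EC50 and efficacy.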

[11] = target: Bile acid receptor (Homo sapiens) (UniProt Q96RI1); assay: qHTS assay for small molecule agonists of farnesoid X receptor signaling (AID 588527); conditions: HEK293T FXR-UAS-bla, beta-lactamase ratio, 16 h; activation: stronger effect = higher value;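 further: 0% = vehicle basal and 100% = reference agonist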
Method in brief: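 FXR-UAS-bla HEK293T cells (10% dialyzed FBS) preincubated 5-7 h at 37 C, then compounds at up to 92 uM for 16 h at 37 C. CCF4 beta-lactamase read-out after 2 h RT. Normalized to chenodeoxycholic acid (100 uM) and DMSO; Hill fit gave EC50 and efficacy.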

Peroxisome proliferator-activated receptor delta (Homo sapiens), sequence (Q03181 whole entry, looked up): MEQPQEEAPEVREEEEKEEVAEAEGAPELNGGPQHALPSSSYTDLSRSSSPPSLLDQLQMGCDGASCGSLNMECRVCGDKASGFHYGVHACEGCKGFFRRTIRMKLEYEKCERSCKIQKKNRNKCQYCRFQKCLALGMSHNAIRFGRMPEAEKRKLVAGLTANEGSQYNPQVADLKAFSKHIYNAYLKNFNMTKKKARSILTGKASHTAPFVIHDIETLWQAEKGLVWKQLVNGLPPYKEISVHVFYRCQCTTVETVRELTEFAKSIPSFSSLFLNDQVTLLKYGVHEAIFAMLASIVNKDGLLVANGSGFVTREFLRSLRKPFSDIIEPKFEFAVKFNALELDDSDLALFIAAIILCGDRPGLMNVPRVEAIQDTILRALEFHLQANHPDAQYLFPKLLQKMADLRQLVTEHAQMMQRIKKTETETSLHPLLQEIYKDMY
Androgen receptor (Homo sapiens), sequence (P10275 whole entry, looked up): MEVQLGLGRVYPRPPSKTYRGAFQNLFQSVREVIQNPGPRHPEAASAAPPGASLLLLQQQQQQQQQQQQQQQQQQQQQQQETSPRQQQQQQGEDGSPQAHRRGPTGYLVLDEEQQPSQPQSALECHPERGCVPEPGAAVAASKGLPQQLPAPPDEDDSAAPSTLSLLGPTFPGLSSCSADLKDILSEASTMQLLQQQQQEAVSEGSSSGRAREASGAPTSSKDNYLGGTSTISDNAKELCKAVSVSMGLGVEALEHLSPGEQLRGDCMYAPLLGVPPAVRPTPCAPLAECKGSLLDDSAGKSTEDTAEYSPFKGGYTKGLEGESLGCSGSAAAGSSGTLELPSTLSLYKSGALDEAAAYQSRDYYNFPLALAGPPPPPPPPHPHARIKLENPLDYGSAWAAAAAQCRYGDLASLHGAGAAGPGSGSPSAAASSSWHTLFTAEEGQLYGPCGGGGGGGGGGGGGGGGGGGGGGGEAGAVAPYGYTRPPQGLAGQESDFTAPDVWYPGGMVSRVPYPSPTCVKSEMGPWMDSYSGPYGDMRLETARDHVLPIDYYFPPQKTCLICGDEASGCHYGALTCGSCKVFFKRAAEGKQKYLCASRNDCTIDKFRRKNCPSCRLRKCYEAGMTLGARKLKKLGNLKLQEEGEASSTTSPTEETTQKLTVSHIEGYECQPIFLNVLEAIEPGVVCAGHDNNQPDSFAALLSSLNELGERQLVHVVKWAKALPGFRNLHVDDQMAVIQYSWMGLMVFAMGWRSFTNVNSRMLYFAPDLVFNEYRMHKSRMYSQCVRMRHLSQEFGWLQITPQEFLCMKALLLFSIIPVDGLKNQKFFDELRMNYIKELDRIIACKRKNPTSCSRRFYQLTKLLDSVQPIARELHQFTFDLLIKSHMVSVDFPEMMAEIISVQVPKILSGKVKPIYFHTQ
Estrogen receptor (Homo sapiens), sequence (P03372 whole entry, looked up): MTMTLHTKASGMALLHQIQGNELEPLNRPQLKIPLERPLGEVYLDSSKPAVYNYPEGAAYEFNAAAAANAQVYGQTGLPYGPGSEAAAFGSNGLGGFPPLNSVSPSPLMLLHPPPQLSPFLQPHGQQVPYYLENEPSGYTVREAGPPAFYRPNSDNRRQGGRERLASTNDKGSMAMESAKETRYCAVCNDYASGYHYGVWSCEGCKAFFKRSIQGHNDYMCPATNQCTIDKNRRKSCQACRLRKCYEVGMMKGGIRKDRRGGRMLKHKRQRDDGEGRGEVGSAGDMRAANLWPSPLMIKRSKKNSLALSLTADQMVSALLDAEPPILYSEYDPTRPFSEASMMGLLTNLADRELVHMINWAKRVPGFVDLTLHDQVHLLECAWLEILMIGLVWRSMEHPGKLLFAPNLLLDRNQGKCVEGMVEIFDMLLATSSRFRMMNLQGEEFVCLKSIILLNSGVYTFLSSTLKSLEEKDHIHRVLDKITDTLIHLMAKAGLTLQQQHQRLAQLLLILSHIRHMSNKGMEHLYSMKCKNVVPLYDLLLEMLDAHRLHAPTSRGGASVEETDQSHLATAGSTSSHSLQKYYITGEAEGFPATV
Bile acid receptor (Homo sapiens), sequence (Q96RI1 whole entry, looked up): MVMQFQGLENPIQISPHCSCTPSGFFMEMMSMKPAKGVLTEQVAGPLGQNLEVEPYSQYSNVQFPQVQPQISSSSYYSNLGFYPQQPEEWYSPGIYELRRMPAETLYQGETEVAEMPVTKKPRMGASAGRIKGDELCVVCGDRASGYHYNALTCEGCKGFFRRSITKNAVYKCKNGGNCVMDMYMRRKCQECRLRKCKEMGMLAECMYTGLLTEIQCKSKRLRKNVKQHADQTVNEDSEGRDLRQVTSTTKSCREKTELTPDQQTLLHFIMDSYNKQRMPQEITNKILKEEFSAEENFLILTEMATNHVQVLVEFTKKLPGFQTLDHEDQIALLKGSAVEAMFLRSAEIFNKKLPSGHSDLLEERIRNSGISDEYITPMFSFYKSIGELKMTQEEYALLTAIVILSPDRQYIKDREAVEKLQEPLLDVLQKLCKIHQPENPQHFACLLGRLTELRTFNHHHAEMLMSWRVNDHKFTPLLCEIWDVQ
Peroxisome proliferator-activated receptor gamma (Homo sapiens), sequence (P37231 whole entry, looked up): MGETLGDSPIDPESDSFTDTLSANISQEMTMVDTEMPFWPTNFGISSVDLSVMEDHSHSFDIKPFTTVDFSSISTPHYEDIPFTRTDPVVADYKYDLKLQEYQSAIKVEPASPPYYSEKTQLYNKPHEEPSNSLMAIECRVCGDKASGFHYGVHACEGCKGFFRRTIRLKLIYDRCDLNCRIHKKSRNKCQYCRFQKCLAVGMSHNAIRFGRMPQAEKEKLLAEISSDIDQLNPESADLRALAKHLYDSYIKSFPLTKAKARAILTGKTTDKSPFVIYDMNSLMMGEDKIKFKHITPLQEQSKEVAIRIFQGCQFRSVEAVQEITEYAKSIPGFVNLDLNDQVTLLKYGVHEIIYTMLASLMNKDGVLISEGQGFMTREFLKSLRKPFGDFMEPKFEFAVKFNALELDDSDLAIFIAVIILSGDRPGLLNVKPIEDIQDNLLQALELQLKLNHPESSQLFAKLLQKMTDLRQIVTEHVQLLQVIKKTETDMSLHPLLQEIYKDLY

CCSCCSP(=O)(OC)OC
active: Potency [8] 54.5 µM
1.71%: max response [7]
inactive: activation [1] -9.34% | Potency [2] | Potency [3] | Potency [4] | Potency [5] | Potency [6] | outcome [9]

CCC(C)Nc1c([N+](=O)[O-])cc(C(C)(C)C)cc1[N+](=O)[O-] (centres undefined)
-9.41%: max response [7]
inactive: Potency [10] | Potency [4] | Potency [5] | Potency [6]

COC(=O)/C=C(\C)OP(=O)(OC)OC
inactive: Potency [10] | Potency [8]
-22.9%: max response [7]

O=S(=O)(c1ccc(Cl)cc1)c1cc(Cl)c(Cl)cc1Cl
active: Potency [8] 27.3 µM
inactive: Potency [10]

CC1(C)C(C(=O)OC(C#N)c2cccc(Oc3ccccc3)c2)C1(C)C (centres undefined)
inactive: Potency [10] | activation [11] 5.5% | Potency [4]

N#CC(CCc1ccc(Cl)cc1)(Cn1cncn1)c1ccccc1 (centres undefined)
active: Potency [8] 68.6 µM
inactive: Potency [10]

CCNc1nc(Cl)nc(NC(C)(C)C)n1
inactive: activation [1] -15.6% | Potency [2] | Potency [3] | activation [11] 0.616% | Potency [4] | Potency [6] | Potency [8]

CCOP(=O)(OCC)OP(=O)(OCC)OCC
-12.7%: max response [7]
inactive: activation [1] 5.85% | Potency [2] | Potency [3] | activation [11] 2.91% | Potency [4] | Potency [5] | Potency [6] | Potency [8]

COc1ccc(-c2ccccc2)cc1NNC(=O)OC(C)C
active: Potency [8] 54.5 µM
inactive: activation [1] -16.7% | Potency [2] | Potency [3] | activation [11] 1.06% | Potency [5] | Potency [6] | outcome [9]

O=C(O)C(F)(F)C(F)(F)C(F)(F)C(F)(F)C(F)(F)C(F)(F)C(F)(F)C(F)(F)C(F)(F)F
inactive: Potency [10] | Potency [4] | Potency [5] | Potency [6] | outcome [9]
-12.9% and -38.7%: max response [7]

COP(=O)(OC)SCn1c(=O)oc2cc(Cl)cnc21
active: Potency [8] 27.3 µM
inactive: activation [1] 7.35% | Potency [2] | Potency [5] | outcome [9]

C=CCOC(=O)C(C)(C)OC(=O)c1cc(-n2c(=O)cc(C(F)(F)F)n(C)c2=O)ccc1Cl
inactive: Potency [10] | Potency [6]

Cc1nn(-c2cc(NS(C)(=O)=O)c(Cl)cc2Cl)c(=O)n1C(F)F
10.2%: max response [7]
inactive: activation [1] -3.3% | Potency [2] | Potency [4] | Potency [5] | Potency [6] | Potency [8]

COc1cc(OC)nc(NC(=O)NS(=O)(=O)c2cc(NC=O)ccc2C(=O)N(C)C)n1
-3.56%: max response [7]
inactive: activation [1] 1.85% | Potency [2] | Potency [3] | activation [11] -1.24% | Potency [4] | Potency [5] | Potency [6] | outcome [9]

ClCc1ccccc1Cl
-22.8%: max response [7]
inactive: activation [1] 1.96% | Potency [2] | Potency [3] | activation [11] -0.339% | Potency [5] | Potency [6] | outcome [9]

C=C(C)C(=O)OCC(CC)CCCC (centres undefined)
inactive: Potency [10] | Potency [5] | Potency [8] | outcome [9]
